Screens deposited in PubChem by National Center for Advancing Translational Sciences (NCATS).
aSyn rescue – inhibitors of alpha-synuclein toxicity in yeast; hit rate 0.14% among 370,000; Yeast expressing alpha-synuclein, growth rescue, BacTiter-Glo, 24 h; Potency, µM (doses to about 46.1 µM), for the others: top-dose growth rescue (activation), actives largely listed as activators; further: potency means the concentration at half of the fitted maximal effect; % of control where 0% means no effect; nearly all actives have a fitted effect of over 65% in size
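Rescue of yeast growth: cells expressing toxic alpha-synuclein, induced in galactose at OD600 0.02, incubated with compound 24 h at 30 C. ATP luminescence quantified growth; inhibitors of toxicity appear as activators.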
FUS yeast rescue – FUS proteinopathy suppression in yeast | S. cerevisiae FUS-expressing, growth rescue, OD600, 24 h | AID 1347120 | hit rate 0.24% among 390,000 | Potency, µM (titrated, usually from 76.6 µM), most hits filed as activators;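 further: potency means the concentration at half of the fitted maximal effect; plate controls were DMSO vehicle for no effect and reference control for full effect; nearly all actives have a fitted effect of over 55% in size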
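FUS-expressing yeast, raffinose-pregrown, induced in 2% galactose minimal medium at OD 0.005; compounds in a dilution series, 24hr at 30C. Growth restoration read as absorbance at 600 nm. CP55940 positive control, DMSO negative.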
LDHA block – blocks human lactate dehydrogenase A | activity change, % (values are at about 110 or 230 µM) | P00338 | hit rate 0.15% among 480,000 | purified LDHA, NADH/diaphorase-resazurin fluorescence; hits give low values | AID 1347041; in the data active means activity change below about -30%; inconclusive means mostly about -25% to -30%;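 further: plate controls were DMSO wells for no effect and wells without enzyme for full effect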
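Human LDH5 at 2 nM final in Tris HCl pH 7.4 with 0.06 mM NADH and 0.2 mM pyruvate, reacted 5 minutes at room temperature. Remaining NADH coupled via diaphorase/resazurin; resorufin fluorescence read at 0 and 20 minutes, normalized to enzyme-free and DMSO wells.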
TDP43 rescue – TDP-43 toxicity inhibition in yeast; hit rate 1.8% among 410,000; TDP-43 expressing yeast growth rescue, BacTiter-Glo, 24 h; Potency, µM (top dose mostly 46.1 µM), for inactives: top-dose growth rescue (activation), hits mostly activators; further: potency means the concentration at half of the fitted maximal effect; % of control where 0% means no effect; nearly all actives have a fitted effect of over 50% in size
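Readout is BacTiter-Glo luminescence of cell growth, so inhibitors register as activators. TDP-43-expressing yeast at OD600=0.02 in galactose medium, after raffinose pregrowth to mid-log, were incubated with compound for 24 hr at 30 deg C.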
Abeta yeast res – A-beta toxicity reversal in yeast. yeast expressing A-beta42, growth rescue, OD600, 48 h; response scale: 0% DMSO, 100% iron-clioquinol control. AID 1347071. Potency, µM (doses to about 46.1 µM), usual class: activators. hit rate 0.063% among 410,000; further: potency means the concentration at half of the fitted maximal effect; nearly all actives have a fitted effect of over 55% in size
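Yeast growth medium received pinned compounds, then yeast cells expressing toxic A-beta were added; plates incubated at 30 C for 48 hr. Growth read as absorbance at 600 nm, normalized to DMSO and equimolar FeCl3 plus clioquinol controls.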
IDH1 R132H inh – inhibitors of human mutant IDH1 R132H; O75874; IDH1-R132H enzyme, NADPH consumption, diaphorase/resazurin fluorescence; Potency, µM (titrated, usually from 76.6 µM), for inactives: at the highest dose activity change, negative = inhibition, usual class: inhibitors; hit rate 0.093% among 390,000; AID 602179; further: potency means the concentration at half of the fitted maximal effect; on the % scale 0 is the no-effect control and ±100 the full control effect; nearly all actives have a fitted effect of over 65% in size
Target sequence (O75874 whole entry R132H, stated change not applied): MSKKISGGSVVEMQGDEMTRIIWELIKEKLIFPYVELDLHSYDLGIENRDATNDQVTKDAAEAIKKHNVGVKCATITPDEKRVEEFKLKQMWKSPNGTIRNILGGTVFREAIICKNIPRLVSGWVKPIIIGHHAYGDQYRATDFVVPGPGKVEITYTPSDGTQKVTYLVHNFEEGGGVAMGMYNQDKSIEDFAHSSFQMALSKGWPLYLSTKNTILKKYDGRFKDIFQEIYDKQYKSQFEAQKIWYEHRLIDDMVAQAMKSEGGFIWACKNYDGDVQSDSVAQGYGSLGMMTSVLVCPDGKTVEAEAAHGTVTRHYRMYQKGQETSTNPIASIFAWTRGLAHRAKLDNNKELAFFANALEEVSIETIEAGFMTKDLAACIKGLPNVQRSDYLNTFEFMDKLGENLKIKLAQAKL
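IDH1-R132H (0.5 ug/mL) preincubated 30 min with compound, then NADPH (0.016 mM) and alpha-KG (2 mM) added; 80 min at RT, pH 7.5. Remaining NADPH coupled via diaphorase/resazurin to fluorescence (540/590 nm); concentration-response curves normalized to no-enzyme control.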
* = called active by the depositor; i = inactive; u = inconclusive; x = no result shown; [ ] = dose if it differs, or a comment. Only some compounds are listed: those with a hit (about 2% of all), similar ones and a draw of the others. Unless noted, the call rests on the fitted dose curve; in most records, active means well fitted curve in the direction sought with a large enough effect; inconclusive means small, poorly fitted or top-dose-only effect, or another doubt; inactive means no such curve, though single readings can be large; an effect the other way counts as inactive or inconclusive.

SMILES	aSyn rescue	FUS yeast rescue	LDHA block	TDP43 rescue	Abeta yeast res	IDH1 R132H inh
Cn1c(=O)c2c(ncn2CC(=O)Nc2ccc(N3CCCCC3)cc2)n(C)c1=O	x	x	4.1	x	x	x
O=C1CSC(c2ccc(Br)cc2)N1c1cccc(C(F)(F)F)c1 (stereo not given)	x	x	7.2	x	x	x
Nn1cnc2c(c1=O)C1(CCCCC1)Cc1ccccc1-2	0.0%	x	-8.0	10µM*	i	4.9%
C=CCN(CCC(=O)NC(=O)NC)CCc1ccccc1	x	x	12.6	x	x	x
Nn1c(SCC(=O)Nc2ccccc2-c2ccccc2)nnc1-c1cc(-c2ccc(Cl)cc2)n[nH]1	x	i	x	x	x	x
O=C(/C=C/c1ccccc1)N1CCC(c2ccccc2)C1 (stereo not given)	10.1%	x	-4.0	11.2µM*	i	1.1%
Cc1cccc(NC(=O)C2C3C=CC(C4CC34)C2C(=O)O)c1 (stereo not given)	9.1%	i	-11.0	u	i	0.4%
FC(F)(F)c1cccc(CNC(=S)Nc2ccccc2)c1	-15.6%	i	-4.3	8.7%	i	3.7%
COc1ccc(C(CC(=O)NCc2ccco2)Sc2n[nH]c(-c3ccc(F)cc3)n2)cc1 (stereo not given)	x	x	7.6	x	x	x
O=C(N1CCOCC1)N(CCN1CCOCC1)Cc1cccc2ccccc12	-1.8%	i	-6.8	13.6%	i	-5.6%
CCOC(=O)c1c(NC(=O)/C=C/c2ccc(OCC)c(OC)c2)sc2c1CCC2	2.0%	i	0.1	8.9%	i	11.2%
Cc1ccc(S(=O)(=O)N2CCC(C(=O)NCc3csc(-c4ccccc4)n3)CC2)cc1C	x	x	14.3	x	x	x
CCOC(=O)[C@@H]1[C@H]2COc3ccccc3[C@H]2N2C(=O)N(c3ccc(Cl)cc3)C(=O)[C@]12C	-6.1%	u	-3.4	35.5µM*	i	-8.3%
c1ccc2c(c1)OCCc1c-2[nH]c2ccccc12	-2.9%	i	-1.7	12.6µM*	i	-3.6%
Oc1ccccc1C=NNC(=S)NC1CC2C=CC1C2 (stereo not given)	u	i	-2.5	12.6µM*	u	1.1%
CC(C)CCNc1nc(-c2ccc(S(C)(=O)=O)cc2)cs1	x	x	0.8	x	x	x
Cc1cc(C(=O)CSc2nnnn2C2CCCC2)c(C)n1Cc1cccs1	x	x	5.6	x	x	x
Cc1ccc(CCNC(=O)c2c(C)nn(-c3ccc(F)cc3)c2-n2cccc2)cc1	8.5%	i	3.5	22.4µM*	i	-0.7%
COc1ccc(C=C2CS(=O)(=O)CC(=Cc3ccc(OC)cc3)C2=O)cc1	12.6µM*	i	-5.8	u	i	-8.6%
O=C(N/N=C\c1ccccn1)C1COc2cc3ccccc3cc2O1 (stereo not given)	20µM*	i	8.2	8.9%	u	1.9%
c1cc(CNCC2CCCO2)c2cc[nH]c2c1 (stereo not given)	x	x	3.8	x	x	x
CC(=O)c1c(C)oc2c1C(=O)c1ccccc1C2=O	-3.7%	x	23.7	5.01µM*	i	2.8%
Cc1cc(OCCCCN2C(=O)NC(C)(C)C2=O)cc(C)c1Cl	x	i	0.0	17.8µM*	i	3.2%
CCOC(=O)[C@H]1[C@H]2COc3ccc(Cl)cc3[C@@H]2N2C(=O)c3cc(Br)ccc3NC(=O)[C@@]12C	4.3%	u	-3.1	u	u	-8.2%
CCNC(=O)NC(=O)CN(CCC1CCCCC1)CC(N)=O	x	x	3.9	x	x	x
SMILES	aSyn rescue	FUS yeast rescue	LDHA block	TDP43 rescue	Abeta yeast res	IDH1 R132H inh
CSc1nc(Cl)cc(Nc2ccccc2N)n1	8.9%	i	-11.4	10µM*	i	9.8%
Cc1cc(C)n(-c2cc(C(C)(C)C)nc3c(-c4ccccc4)cnn23)n1	-5.7%	i	-2.6	14.1µM*	i	4.2%
Cc1ccc(NC(=O)CSc2nnc(C)c(=O)n2N)cc1	3.5%	i	-5.9	-3.9%	i	0.2%
O=C(COC(=O)/C=C/c1ccccc1)NC1CC1	-10.1%	i	-9.0	17.8%	i	-8.3%
COc1ccccc1/C=C/C=C1\Oc2cc(OS(C)(=O)=O)ccc2C1=O	x	x	12.0	x	x	x
CC1CCCN(c2nc(-c3ccccc3O)nc3ccccc23)C1 (stereo not given)	0.3%	i	0.7	20µM*	i	8.3%
COc1ccc(CCNS(=O)(=O)c2ccc(Br)s2)cc1	0.5%	i	-1.9	11.2µM*	i	6.6%
O=C1CC(c2cc(Br)ccc2F)c2cc3c(cc2N1)CCC3 (stereo not given)	4.47µM*	i	-7.3	-23.7%	i	1.9%
COc1ccc([C@H]2CC(=O)C=C(c3cccc(Cl)c3)C2)cc1OC	10.1%	i	0.0	22.4µM*	i	12.0%
O=C(COC(=O)/C=C/c1ccc(F)cc1)NCC1CCCO1 (stereo not given)	3.0%	i	-3.8	21.6%	i	0.1%
Cc1cc(C)c([N+](=O)[O-])cc1-c1ccc(/C=N/c2c(-c3ccco3)nc3ccccn23)o1	4.1%	i	7.7	14.1µM*	i	-2.8%
CC(=O)NNC(=S)NC(=O)C(c1ccccc1)c1ccccc1	28.7%	i	-5.0	25.1µM*	u	-2.5%
CC(=O)Oc1ccc2nc(/C=C/c3ccccc3)oc(=O)c2c1	0.1%	i	0.1	3.55µM*	i	0.0%
CCn1c2ccccc2c2cc(/C=C(/C#N)C(N)=S)ccc21	1.5%	x	3.1	31.6µM*	i	5.5%
O=C(Nc1ccc(Cl)c(Cl)c1)N1CCC(c2ccccc2)C1 (stereo not given)	x	i	2.6	35.5µM*	i	0.0%
O=C(O)c1ccc(N2CCN(C(c3ccccc3)c3ccccc3)CC2)c([N+](=O)[O-])c1	-4.9%	i	-2.5	11.2µM*	i	-9.7%
CCOc1ccc(C2C=C(c3ccccc3)Nc3nnnn32)cc1 (stereo not given)	-3.8%	i	-3.4	1.2%	i	0.5%
Cn1c(=O)n(CCc2ccccc2)c(=O)c2c1nc1n2CCCN1CCc1ccccc1	0.9%	i	2.5	12.6µM*	i	0.8%
CCN(CC)c1ccc(/C=N/NC(N)=S)cc1	x	x	-2.1	x	x	x
CCN(CC)S(=O)(=O)c1cc(C(=O)OCc2csc(-c3ccccc3)n2)ccc1Cl	x	x	-12.1	x	x	x
Cc1ccc2c(CN(C)CCOc3ccc(F)cc3)cc(=O)oc2c1	x	x	-32.8*	x	x	x
